# Vaccinia mCherry: qHTS for Stage-Specific Inhibitors of Vaccinia Orthopoxvirus: mCherry Reporter Primary qHTS. Potency, µM (doses to about 36.5 µM), inactives show at the top dose activity change, negative = inhibition, usual class: inhibitors. Vaccinia virus mCherry reporter infection, fluorescence. actives 0.63% (n = 310,000). AID 720579, 2013; calls by dose curve; tested in A549 cells; further: potency means the concentration at half of the fitted maximal effect; nearly all actives have a fitted effect of over 35% in size
# FMDV antiviral: High Throughput Screening for Foot and Mouth Disease Virus Antivirals; FMDV antiviral cell-based qHTS; Potency, µM (highest dose often 57.9 µM), for inactives: at the highest dose activity change, negative = inhibition, most hits filed as inhibitors; AID 1159524, 2015; actives 1.2% (n = 410,000); calls by dose curve; tested in HEK293T cells; further: read-out not given here; potency means the concentration at half of the fitted maximal effect; nearly all actives have a fitted effect of over 45% in size
# VACV Venus inh: qHTS for Stage-Specific Inhibitors of Vaccinia Orthopoxvirus: Venus Reporter Primary qHTS | Vaccinia virus Venus reporter expression, fluorescence | Potency, µM (top dose mostly 36.5 µM), for inactives: at the highest dose activity change, negative = inhibition, hits mostly inhibitors | actives 0.46% (n = 330,000) | AID 720580, 2013; calls by dose curve; tested in A549 cells; further: potency means the concentration at half of the fitted maximal effect; nearly all actives have a fitted effect of over 30% in size
# HCMV antiviral: qHTS Assay for inhibitors of the human cytomegalovirus (HCMV) | actives 4.5% (n = 410,000) | HFF cells, HCMV-luciferase reporter, 72 h; hits give low values | AID 1259415, 2018 | activity change, negative = inhibition, % at 57.5 µM; in the data active means activity change below about -60%; inconclusive means no clear call, values can overlap the other calls; inactive means above about -39%
#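 Luciferase read-out from HCMV-luciferase-infected HFFs (MOI 1 PFU/cell) 72 h post infection at 37C; compounds added after 16 h cell attachment; activity normalized between buffer-only basal and Salinomycin (10uM) inhibitor controls.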
# HCV inh: qHTS Assay for Inhibitors of Hepatitis C Virus (HCV). actives 3.4% (n = 340,000). Potency, µM (titrated, usually from 41.8 µM), inactives show top-dose activity change, negative = inhibition, hits mostly inhibitors. Huh7.5.1 HCVcc-Cre infection, luciferase reporter, 44 h; further: potency means the concentration at half of the fitted maximal effect
#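 After 44 h co-culture of compound, cells and HCVcc-Cre (~0.5 moi), substrate is added for 15 min at room temperature and luciferase measured over 15 sec. Cells were seeded at 1,000/well and pre-cultured 4 h.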
# Sm TGR inh: qHTS Assay for the Inhibitors of Schistosoma Mansoni Peroxiredoxins; Schistosoma mansoni thioredoxin glutathione reductase (TGR), Q962Y6; actives 3% (n = 360,000); Potency, µM (titrated, usually from 114 µM), for the others: at the top dose activity change, negative = inhibition, actives largely listed as inhibitors; purified TGR, DTNB reduction, TNB absorbance 405 nm; further: potency means the concentration at half of the fitted maximal effect; nearly all actives have a fitted effect of over 60% in size
#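 Kinetic colorimetric format: TGR-catalysed, NADPH-driven DTNB reduction monitored via TNB absorbance. Enzyme dispensed at 20 nM; compound exposure 15 min at room temperature before reaction start.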
# * = called active by the depositor; i = inactive; ? = inconclusive; . = no result given; ! = repeats disagree; [ ] = dose if it differs, or a comment. Only some compounds are listed: those with a hit (about 9.3% of all), similar ones and a draw of the others. Unless noted, the call rests on the fitted dose curve; in most records, active means well fitted curve in the direction sought with a large enough effect; inconclusive means small, poorly fitted or top-dose-only effect, or another doubt; inactive means no such curve, though single readings can be large; an effect the other way counts as inactive or inconclusive. On the % scale 0 is the no-effect control and ±100 the full control effect.
SMILES,Vaccinia mCherry,FMDV antiviral,VACV Venus inh,HCMV antiviral,HCV inh,Sm TGR inh
O=C(Nc1nncs1)c1cc2c(s1)CCC2,i,-6%,-14%,63,13%,-12%
CCOc1ccccc1C(=O)Nc1ccc(S(=O)(=O)Nc2nccc(C)n2)cc1,0%,56%,-7%,40,5%,32µM*
O=C(O)c1ccc2c3c(ncnc13)-c1ccccc1C2=O,.,-15%,?,.,17%,50µM*
COc1ccc(C(=O)N2CCC2(C)C(=O)O)cc1F (centres undefined),i,-4%,-8%,22,.,.
CCn1cc(C(=O)NCc2ccccc2Cl)cn1,-7%,9%,-22%,-19,16%,-2%
COc1ccccc1NC(=O)c1ccc(NC(=O)COC(=O)C(C)C)cc1,-12%,-24%,-10%,-26,15%,32µM*
O=C(N/N=C/c1ccc(N2CCCCC2)o1)C(O)(c1ccccc1)c1ccccc1,.,.,.,.,7%,22µM*
CN(CCOc1ccc(Cl)cc1)C(=O)c1cccc(S(=O)(=O)N2CCN(c3ccccc3)CC2)c1,.,?,.,-25,3.5µM*,.
Cc1ccc2nc(-c3ccc4c(c3)OCCO4)cn2c1,i,3.2µM*,-18%,-103*,-10%,21%
CN(C)CCN(Cc1ccco1)C(=O)c1oc2ccccc2c1NC(=O)c1ccccc1,-13%,-15%,-20%,-61*,.,-6%
CCC(C)NC(=S)Nc1ccccc1 (centres undefined),i,3%,-5%,-6,-9%,11%
Cc1ccc(S(=O)(=O)CCC(=O)N(CCN2CCOCC2)c2nc3ccccc3s2)cc1,-2%,39%,-14%,32,11%,35µM*
CN(CC(=O)Nc1ccccc1Cl)C(=O)CN1C(=O)C2CCCCC2C1=O (centres undefined),-13%,3%,-9%,-16,6%,1%
COc1ccc(NC(=O)Nc2nc(C(N)C3CCCCC3)cs2)cc1 (centres undefined),-17%,0%,?,2,.,.
NC(Cc1ccc(C(F)(F)F)cc1)c1csc(Nc2nncc3ccccc23)n1 (centres undefined),?,-24%,?,-104*,.,.
Cc1cc(/C=C2/NC(=O)NC2=O)c(C)n1C,i,5%,6%,-28,10%,14µM*
O=CNc1cc2c(cc1Br)-c1ccccc1C2O (centres undefined),i,-2%,-20%,-13,-9%,.
CCOc1ccc(NC(=O)Cn2c(=O)n(CCCCC(=O)NCc3ccc4c(c3)OCO4)c(=O)c3ccccc32)cc1,?,?,?,-76*,.,-1%
Cc1ccc(C(C)C)c(OCc2ccc(C(=O)N/N=C/c3cccc(O)c3O)cc2)c1,10µM*,?,?,.,22µM*,-5%
O=C(c1ccco1)N1CCN(c2nc(C3CC3)nc3sc4c(c23)CCCC4)CC1,-29%,?,-17%,.,?,40µM*
O=C(CSc1ncnc2nc[nH]c12)N1CCN(c2ccc(Cl)cc2)CC1,.,?,.,-69*,?,3%
CCc1c(C2(O)CCCCC2)[nH]c2c(C(=O)OC)cc(Cl)cc12,i,0%,-21%,7,?,14%
Oc1ccc(C[C@@H]2CNCCN2CCC23CC4CC(CC(C4)C2)C3)cc1,-11%,?,-26%,-87*,?,-12%
Cc1cc2ccccc2n2c(SCC(=O)N3CCOCC3)nnc12,-17%,-5%,-6%,-17,9%,9%
CSc1ccccc1C(=O)Nc1ccc(S(=O)(=O)NC2=NCCCCC2)cc1,.,11%,.,0,2%,-3%
SMILES,Vaccinia mCherry,FMDV antiviral,VACV Venus inh,HCMV antiviral,HCV inh,Sm TGR inh
CCC(C)(C)n1nnnc1C(c1cccs1)N1CC=C(c2ccc(F)cc2)CC1 (centres undefined),-23%,.,-26%,-63*,?,?
O=C(O)CCc1ccc(-c2ccc(F)cc2)n1CC(=O)O,.,-13%,-14%,-29,-6%,?
Cc1csc2nc(-c3cccc(NC(=O)c4ccccc4Cl)c3)cn12,-5%,-4%,-8%,-8,.,0%
Cc1[nH]n(-c2ccccc2)c(=O)c1C(c1ccccc1[N+](=O)[O-])C(C#N)C#N (centres undefined),.,?,.,38,14%,8.9µM*
COc1ccc2nc(Cl)c(C3CC(c4ccco4)=NN3C(=O)CCC(=O)O)cc2c1 (centres undefined),i,-1%,-13%,3,17%,?
O=C(OCC(=O)N1CCN(c2ccccc2)CC1)c1ccccn1,.,0%,.,14,3%,-10%
O=[N+]([O-])c1c(NCCCO)cc(Sc2nc3ccccc3s2)c2nonc12,.,?,.,.,-27%,-8%
CCN(CC)S(=O)(=O)c1cccc(NC(=O)CNc2cccc(S(=O)(=O)N3CCOCC3)c2)c1,?,?,?,.,0.56µM*,4%
CCn1c(=O)[nH]c2ccccc21,.,0%,.,.,.,.
COc1cccc(NC(=O)CSc2nc3c([nH]c4ccccc43)c(=O)n2-c2cccc(Cl)c2)c1,-3%[7.34 µM],-21%,-6%[7.34 µM],-74*,.,9%
Cc1c(O)nc(SCC(=O)Nc2cccc(C(F)(F)F)c2)n(-c2ccccc2)c1=O,i,-21%,-11%,-104*,-2%,3%
O=C(NC(=S)Nc1ccc(S(=O)(=O)Nc2nccs2)cc1)c1ccccc1,i,35%,-19%,-35,34%,35µM*
CON(C)C(=O)CCN(C(=O)OC(C)(C)C)c1ccccc1,i,0%,-5%,-37,14%,.
O=c1oc2ccccc2c(Nc2ccccc2)c1CN1CCCCC1,-7%,-13%,-19%,?,-29%,-35%
COc1ccc(CCNc2nc(-c3ccc(O)cc3)cs2)cc1OC,.,?,.,?,?,-26%
O=C(NC1CCCc2c1cnn2-c1ccc(F)cc1F)c1ccccn1 (centres undefined),-29%,-28%,-10%,-39,-18%,16%[57.1 µM]
CCCn1c(SCC(=O)Nc2ccc(C(=O)Nc3ccccc3OC)cc2)n[nH]c1=O,-9%,32µM*,-15%,-15,?,3%
Cc1ccc(S(=O)(=O)c2nc(-c3ccco3)oc2N2CCC(C)CC2)cc1,-11%,33%,-11%,11,?,40µM*
O=C(NNC(=S)NC(=O)c1cccnc1)c1ccc(Cl)cc1,.,0%,.,25,?,-33%
